{"source": "PubChem BioAssay (Tox21)", "note": "The source made the active and inactive calls. A call without a number means that no potency is given here. Calls follow the shape of the full dose curve."}
{"test": "G protein-coupled receptor (GPCR) small molecule agonists, calcium flux assay: HEK293 wild type cell line counter screen (AID 1920065)", "conditions": "HEK293 WT calcium flux, fluorescence, agonist mode; series mostly up to 57.6 µM", "source_text": "U.S. Tox21 Program National Center for Advancing Translational Sciences [NCATS] Division of Preclinical Innovation [DPI] U.S. Environmental Protection Agency [EPA] National Institutes of Environmental Health Sciences [NIEHS] National Toxicology Program [NTP] U.S. Food and Drug Administration [FDA] Assay overview: The increased intracellular calcium release that occurred upon G protein-coupled receptor (GPCR) activation led to the frequent use of calcium flux assays to detect GPCR activation. For the purpose of studying and screening compounds that may activate GPCR, receptor-overexpressing models were typically generated using Hek293 wild-type (WT) cells. In order to eliminate the compounds that may have induced calcium release for non-specific activation, a counter-assay utilizing calcium flux on Hek293 WT cells was performed. The data were formulated in order to serve as a control for any calcium flux detection utilizing Hek293 cells with either GPCR overexpression or gene modification. The procurement of Hek293 WT cells from ATCC. Fluorescence intensity can be utilized to determine the activation of the compound in a calcium flux assay. As a counter control, this cell line was utilized to screen the Tox21 10K compound library.\nAssay Protocol Summary: Hek293 cells were dispensed at 1500cells/4uL/well in 1536-well black wall/clear bottom plates using a multidrop dispenser. After the assay plates were incubated at a 37 C/5% CO2 incubator for 18 hours, 4 uL of Calcium Dye Solution was added to each well. The plates were incubated at 37 C for 1 hour. For agonist mode, 23 nL of compounds dissolved in DMSO, positive control (ATP) or DMSO only was transferred to the assay plate by a pin tool station. The fluorescence intensity in the plates was measured using FDSS 7000EX kinetic plate reader with a filter set of Ex/Em=480/540 for 3 min at 1 sec intervals. Each test compound was measured at 15 concentrations and in triplicates."}
{"compound": "Nc1nc2ccc([N+](=O)[O-])cc2s1", "Potency": "inactive"}
{"compound": "CC(N)=O", "Potency": "inactive"}
{"compound": "CCC/C=C(\\C=O)CC", "Potency": "inactive"}
{"compound": "c1coc(Cn2cccc2)c1", "Potency": "inactive"}
{"compound": "CCOc1cccc(-n2cc(C(=O)N3CCN(c4cc(C(=O)O)c5ccccc5c4)CC3)nc2-c2ccc(C)cc2)c1", "Potency": "inactive"}
{"compound": "CNCCCCOc1ccccc1Cc1ccccc1", "Potency": "inactive"}
{"compound": "CCC(=O)OCCC(C)CCC=C(C)C", "note": "(stereo not given)", "Potency": "inactive"}
{"compound": "CC(C)CCCCCCCOC(=O)c1ccc(C(=O)OCCCCCCCC(C)C)c(C(=O)OCCCCCCCC(C)C)c1", "Potency": "inactive"}
{"compound": "CC(C)(CO)[C@@H](O)C(=O)NCCCO", "Potency": "inactive"}
{"compound": "CC(C)c1ccc(O)c(C(C)C)c1", "Potency": "inactive"}
{"compound": "On1ccccc1=S", "Potency": "inactive"}
{"compound": "CCC1OCC(COc2ccc(Oc3ccccc3)cc2)O1", "note": "(stereo not given)", "Potency": "inactive"}
{"compound": "CCCCCCCCCCCCOC(C)=O", "Potency": "inactive"}
{"compound": "CC(C)Cn1cnc2c1c(=O)n(C)c(=O)n2C", "Potency": "inactive"}
{"compound": "CCO[Si](CCC1CCC2OC2C1)(OCC)OCC", "note": "(stereo not given)", "Potency": "inactive"}
{"compound": "C[N+]1(C)CCC(OC(=O)C(O)(c2ccccc2)C2CCCC2)C1", "note": "(stereo not given)", "Potency": "inactive"}
{"compound": "Cc1cc2c(cc1C(F)(F)F)N(C(=O)Nc1ccc(Oc3cccnc3C)nc1)CC2", "Potency": "inactive"}
{"compound": "O=C1OC(=O)c2cc(Oc3ccc4c(c3)C(=O)OC4=O)ccc21", "Potency": "inactive"}
{"compound": "c1cc(C(c2ccc(OCC3CO3)cc2)c2ccc(OCC3CO3)cc2)ccc1OCC1CO1", "note": "(stereo not given)", "Potency": "inactive"}
{"compound": "CCN(CC)CCOC(=O)C(c1ccccc1)C1CCCCC1", "note": "(stereo not given)", "Potency": "inactive"}
{"compound": "CCN(CC)c1ccc(N=Nc2ccccc2)cc1", "Potency": "inactive"}
{"compound": "CC(C)NC(=O)c1ccc(C=O)cc1", "Potency": "inactive"}
{"compound": "CCOC(=O)c1ccc(C#Cc2ccc3c(c2)C(C)(C)CCS3)nc1", "Potency": "inactive"}
{"compound": "CC1=CCC(C(C)C)C=C1", "note": "(stereo not given)", "Potency": "inactive"}
{"compound": "CC(=O)S[C@@H]1CC2=CC(=O)CC[C@]2(C)[C@H]2CC[C@@]3(C)[C@@H](CC[C@@]34CCC(=O)O4)[C@H]12", "Potency": "inactive"}
{"compound": "CCOc1ccc2nc3cc(N)ccc3c(N)c2c1", "Potency": "inactive"}
{"compound": "CC(=O)N1CCN(c2ccc(OC[C@H]3CO[C@](Cn4ccnc4)(c4ccc(Cl)cc4Cl)O3)cc2)CC1", "Potency": "inactive"}
{"compound": "OCCOCC#CCOCCO", "Potency": "inactive"}
{"compound": "O=C(O)c1ccccc1Nc1cc(Cl)ccc1C(=O)O", "activation": "-0.251% [at 11.8 µM] (inactive)"}
{"compound": "CCCCN(CCN(CCCC)C(=O)N1CCOCC1)C(=O)N1CCOCC1", "Potency": "inactive"}
{"compound": "C[Si](Cl)(c1ccccc1)c1ccccc1", "Potency": "inactive"}
{"compound": "COC=O", "activation": "2.54% [at 5.23 µM] (inactive)"}
{"compound": "CN1C[C@H]2c3ccccc3Oc3ccc(Cl)cc3[C@@H]2C1", "Potency": "inactive"}
{"compound": "CCOC(=O)c1ccccc1C(=C1C=C(Br)C(=O)C(Br)=C1)c1cc(Br)c(O)c(Br)c1", "Potency": "inactive"}
{"compound": "COC1=C(OC)C(=O)C(CCCCCCCCCCO)=C(C)C1=O", "Potency": "inactive"}
{"compound": "CC(=O)Oc1cccc(C)c1", "Potency": "inactive"}
{"compound": "OC/C(Br)=C(\\Br)CO", "Potency": "inactive"}
{"compound": "CN1CCN2c3ccccc3Cc3ccccc3C2C1", "note": "(stereo not given)", "Potency": "inactive"}
{"compound": "CC(=O)Oc1ccc([N+](=O)[O-])cc1CCl", "Potency": "inactive"}
{"compound": "CC(=O)Oc1cccc2c1C(=O)c1c(OC(C)=O)cc(C(=O)O)cc1C2=O", "Potency": "inactive"}
